The source of these data is PubChem BioAssay AID620 (Sanford-Burnham Center for Chemical Genomics, 2007).

In all, about 87,000 compounds went through this assay and about 360 (0.41%) were called active. Many of the other results were omitted from the sample, so actives are more common in it than they were. Values without a mark were called inactive. Cut-off read from the data, not from the text of the source: active = cytotoxicity above about 50%; inactive = the rest.

A short description of this assay: HT1080 cell viability loss – fluorescence readout (AID 620).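 Note: cells exposed to compound overnight then 4 h with Alamar Blue; 0% = vehicle DMSO and 100% = killing control.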 The following applies: at 10 µM, hits give high values.
With `COc1ccc(C(=O)n2nc(-c3ccco3)nc2N)cc1`, the cytotoxicity is 25.6%.

For the molecule `CN1C(=O)CC(Sc2ncccc2C(=O)O)C1=O` (stereo not given), the cytotoxicity was 1.8%.

Take `Cc1ccc(S(=O)(=O)N2C(=S)SCC2(C)C)cc1`: the cytotoxicity is 14.3%.

Turning to `CCCN1CCN(C(c2cc3cc4c(cc3[nH]c2=O)OCO4)c2nnnn2C(C)(C)C)CC1` (stereo not given), the cytotoxicity is 1.4%.

As for `Cc1nc(NC(C)C)c2oc3ccccc3c2n1`, the cytotoxicity is -2.5%.

On to `Cc1cc(NC(=O)COC(=O)c2ccc(S(=O)(=O)N3CCCc4ccccc43)cc2)no1`, for which the cytotoxicity was 52.4% (active).

`COc1ccc([C@H]2[C@@H](C#N)[C@H](C#N)N3CCCN23)cc1`: the cytotoxicity is 5.9%.

With `Cc1cccc2cc(C#N)c(SCC(=O)N3CCC(C)CC3)nc12`, the cytotoxicity was -4.3%.

Take `CN(C)c1ccc(-c2nn3c(-c4ccc(Cl)cc4Cl)nnc3s2)cc1`: the cytotoxicity is 52.2% (active).

With `COC(=O)Nc1nc2ccc(C(=O)c3ccccc3)cc2[nH]1`, the cytotoxicity was 61.1% (active).

For `COc1ccc(/C=C2\CCc3ccccc3C2=O)cc1Cn1cccn1`, the cytotoxicity was -6.8%.

For `CC(/C=N/NC(=O)c1ccc(Br)cc1)=C\c1ccccc1`, the cytotoxicity was -15.4%.

Regarding `COc1ccc(OCC(=O)Nc2nc3ccccc3[nH]2)cc1`, the cytotoxicity was -8.8%.

For the molecule `CCOC(=O)C1CCCN(C(=O)C2CCN(S(=O)(=O)c3cnc[nH]3)CC2)C1` (stereo not given), the cytotoxicity is 3.9%.

`O=C(N1CCOCC1)N1CCN(c2ccccn2)CC1`: the cytotoxicity was 6.2%.

Regarding `O=C(OCC#CCSc1nnc(-c2ccc([N+](=O)[O-])cc2)o1)c1cccs1`, the cytotoxicity was -10.8%.

Consider `CCCSc1ccc2nc(NC(=O)OC)[nH]c2c1`, for which the cytotoxicity was 40%.

On to `COc1ccc(NS(=O)(=O)c2cc(C)ccc2NC(=O)c2cc(C)oc2C)cc1`, for which the cytotoxicity was 67.9% (active).

Take `Cc1cccc2cc3c(N)c(C#N)sc3nc12`: the cytotoxicity was 2.6%.

On to `CCCC[C@@H]1C[C@H]1C(NC(=O)c1ccc(C(F)(F)F)cc1)c1ccc(C(=O)OC)cc1` (stereo not given in full), for which the cytotoxicity was -11.3%.

With `CCOc1ccc(S(=O)(=O)Nc2cc(OC)ccc2OC)cc1`, the cytotoxicity is 59.8% (active).

For the molecule `CCCOc1c(OC)cccc1C1CC(=O)Nc2cc3c(cc21)OCCO3` (stereo not given), the cytotoxicity was -3.5%.

In the case of `COc1ccc(-n2nnnc2SCC(=O)NCCc2ccc(OC)c(OC)c2)cc1`, the cytotoxicity was -21.1%.

Turning to `CN(C)/C=C(\C(=O)c1ccc(Cl)cc1)c1nnnn1-c1ccc(Cl)cc1`, the cytotoxicity was 5.8%.

As to `COc1ccc(Oc2cn[nH]c2-c2ccc(O)cc2O)cc1`, the cytotoxicity is 19%.

In the case of `CN(CC(=O)NC1CCCCCCC1)S(=O)(=O)c1cccc2cccnc12`, the cytotoxicity is -11.8%.

For `Cn1nc(-c2ccc(Cl)cc2)nc2c(=O)n(C)c(=O)nc1-2`, the cytotoxicity was 51% (active).

On to `C=CCN1C(=O)S/C(=C/c2ccsc2)C1=O`, for which the cytotoxicity was 2.6%.

On to `COc1ccc(CCN(C)C(=O)N2CCOCC2)cc1OC`, for which the cytotoxicity is -5.8%.

Take `Cc1ccc(SC(C)C(=O)Nc2ccncc2)cc1` (stereo not given): the cytotoxicity was -1.4%.

Take `COCc1cc(C)nc(SCC(=O)Nc2cccc(C)c2C)c1C#N`: the cytotoxicity is -2%.

In the case of `CCCCCCCCCCCCCCCC(O)C(N)CO` (stereo not given), the cytotoxicity was 58.2% (active).

Consider `COc1ccc2c(c1)C(C1=C(O)CC(C)(C)CC1=O)C1=C(CC(C)(C)CC1=O)O2` (stereo not given), for which the cytotoxicity was 10.3%.

As for `Cc1cc(C)c(NC(=O)c2ccc(S(=O)(=O)N3CCOCC3)cc2)c(C)c1`, the cytotoxicity was -5.9%.

`CSc1nc(-c2ccc(Cl)cc2)nn1S(=O)(=O)c1ccc(Cl)cc1`: the cytotoxicity is -13%.

For the molecule `C=CCn1c(N2C(=O)CC(Cc3ccccc3)C2=O)nc2ccccc21` (stereo not given), the cytotoxicity was 5.8%.

As to `COc1ccc(NC(=O)CC(=O)Nc2ccc(OC)cc2OC)c(OC)c1`, the cytotoxicity was -3.5%.

As to `O=C(C1CCCN1S(=O)(=O)c1ccc(Cl)c(Cl)c1)N1CCCCC1` (stereo not given), the cytotoxicity was -5%.

On to `Nc1ccc(-c2nc3ccccc3[nH]2)cc1`, for which the cytotoxicity was -3.5%.

Take `Cc1cc(C(=O)CSc2nnc(-c3cccs3)n2Cc2ccccc2)c(C)n1C`: the cytotoxicity is 4.7%.

Consider `O=C(C1CC1)N1CCN=C1SCc1ccccc1`, for which the cytotoxicity is -4.5%.

On to `COc1ccc(C(=O)CSc2nc(SC)ns2)cc1OC`, for which the cytotoxicity is 7.5%.

With `CCCC1(C)SC(NC(C)=O)=NN1C(C)=O` (stereo not given), the cytotoxicity is -1.8%.

Regarding `CCOC(=O)c1[nH]c(C)c(C(=O)Nc2cc(OC)ccc2OC)c1C`, the cytotoxicity was 58% (active).

For the molecule `COc1ccc(C2=NOC(C(=O)NCc3ccco3)C2)cc1` (stereo not given), the cytotoxicity was 6%.

For `O=C(c1ccco1)N1CCCC(c2nc(-c3ccc(S(=O)(=O)NCc4ccccc4)cc3)no2)C1` (stereo not given), the cytotoxicity was -1.4%.

As for `COc1cc(NS(=O)(=O)c2ccc(OC)c(C)c2C)c(OC)cc1Cl`, the cytotoxicity is 55.1% (active).

On to `Cc1c(C(=O)O)[nH]c2c1C(=O)CC(c1ccc(Cl)cc1)C2` (stereo not given), for which the cytotoxicity was -4.3%.

On to `CCc1ccc2[nH]cc(C(=O)N3CCCCCC3)c(=O)c2c1`, for which the cytotoxicity was -11%.

Regarding `COc1ccc(Nc2cc(C)nc(N3CCOCC3)n2)cc1`, the cytotoxicity was 21.5%.

`COCCNC(=O)C1(C)C=CCN1C(C)=O` (stereo not given): the cytotoxicity is -17.3%.

Consider `COc1cccc2sc(Nc3nnc(-c4ccccc4Cl)o3)nc12`, for which the cytotoxicity is -3.2%.

With `CCC(C)[C@H](NC(=O)NCc1cccs1)C(=O)O` (stereo not given in full), the cytotoxicity was 8.7%.

For the molecule `Cn1c(=NC(=O)CCl)sc2ccccc21`, the cytotoxicity was 98.2% (active).

`CC(C)(C)NC(=O)Cn1nnnc1-c1nonc1N`: the cytotoxicity is 0.2%.

Consider `COc1cccc(-c2ccc(=O)n(CC(=O)NCCN3CCOCC3)n2)c1`, for which the cytotoxicity is -0.6%.

Regarding `COc1ccc(C2=Nn3c(nnc3-c3ccc(OC)cc3)SC2)cc1`, the cytotoxicity is 62.4% (active).

In the case of `CCOc1cc(C2CC(=O)Nc3cc(C)c(C)cc32)ccc1O` (stereo not given), the cytotoxicity was -0.2%.

For `CC(=C/c1ccccc1)/C=N/NC(=O)c1cnccn1`, the cytotoxicity is -7.1%.

For the molecule `CC1=CC(C)(C)N(S(=O)(=O)c2ccc(F)cc2)c2ccccc21`, the cytotoxicity is 34.7%.

Regarding `COc1ccc(C2=NOC(C(=O)NCc3cccs3)C2)cc1OC` (stereo not given), the cytotoxicity is 59.8% (active).

Turning to `COCCn1nnnc1C(c1ccc2ncccc2c1)N1CCN(c2ccccc2F)CC1` (stereo not given), the cytotoxicity was -18.9%.

In the case of `O=c1c2ccccc2c(C=NC2CCS(=O)(=O)C2)c(O)n1-c1ccccc1` (stereo not given), the cytotoxicity is -6.8%.

Take `COc1cc(C2C(C#N)=C(N)Oc3cc(C)oc(=O)c32)cc2c1OCO2` (stereo not given): the cytotoxicity is -1.5%.

`Cc1ccccc1NCC(=O)N/N=C/C(Br)=C/c1ccccc1`: the cytotoxicity was -17.1%.

As to `COc1ccc(NC(=O)c2cc(CN3C(=O)c4ccccc4C3=O)ccc2OC)cn1`, the cytotoxicity was -0.1%.

In the case of `CCOC(=O)c1ccccc1NS(=O)(=O)c1ccc(C)cc1`, the cytotoxicity is 6.9%.

For the molecule `O=C(c1cc(-c2ccccc2)nc2ccccc12)N1CCN(c2ccccn2)CC1`, the cytotoxicity was -0.4%.

For `O=C(N1CCOCC1)n1nnc2ccccc21`, the cytotoxicity was -1.4%.

For the molecule `Cc1cc(=O)c2ccccc2[nH]1`, the cytotoxicity is 26.5%.

Regarding `Cn1nnnc1Sc1ncnc2scc(-c3ccc(F)cc3)c12`, the cytotoxicity is 20%.

`Cc1cc(N2CCN(C(=O)c3ccco3)CC2)n2ncc(-c3ccccc3)c2n1`: the cytotoxicity was 5.6%.

In the case of `CN1Cc2cc(C(=O)c3cc(Cl)cc(CSc4ncccn4)c3O)cnc2NC1=O`, the cytotoxicity is 70.1% (active).

Consider `CC1(C)Cc2nc3sc4c(=O)n(CC(=O)NCc5ccco5)cnc4c3cc2CO1`, for which the cytotoxicity is 15.9%.

With `CCSc1nnc(NC(=O)c2cccc(OCc3c(C)noc3C)c2)s1`, the cytotoxicity is -11.1%.

As for `Cn1c(=O)c2c(nc(NCCc3ccccc3)n2Cc2ccc(F)cc2)n(C)c1=O`, the cytotoxicity was 0.4%.

For the molecule `COc1ccccc1NS(=O)(=O)c1cc(Cl)ccc1OC`, the cytotoxicity is 16.4%.

With `COc1ccccc1Oc1ccc(S(=O)(=O)N2CCOCC2)cc1S(=O)(=O)N1CCOCC1`, the cytotoxicity was -0.3%.

For the molecule `COC(=O)CN(Cc1ccco1)S(=O)(=O)c1ccccc1`, the cytotoxicity is 1.2%.

Take `Cc1ccccc1-c1nc(CN2CCCC(C(=O)NCc3cccnc3)C2)c(C)o1` (stereo not given): the cytotoxicity was -7.7%.

Regarding `CCOC(=O)c1c(C)oc2cc3c(C(=O)OCC)c(C)oc3cc12`, the cytotoxicity is -0.1%.

With `O=C(NCCN1CCN(c2ccccc2F)CC1)C1CC(=O)N(C2CCCC2)C1` (stereo not given), the cytotoxicity is 7%.

Consider `CCn1ncc(Br)c1C(=O)Nc1ccc(F)cc1F`, for which the cytotoxicity is 2.8%.

On to `COc1ccc(NC(=O)c2ccc(-n3nc(C)cc3C)cc2)cc1OC`, for which the cytotoxicity is -17.7%.

As to `CCOC(=O)c1ccc(NC(=O)CC2C(=O)N(c3ccc(F)cc3)C(=O)N2CCC(C)C)cc1` (stereo not given), the cytotoxicity is 4.5%.

Regarding `COc1ccc(CCNc2nnc(Sc3nnnn3-c3ccccc3)s2)cc1OC`, the cytotoxicity is 57.2% (active).

As to `N#CC1=C(N)Oc2cc(O)ccc2C1c1ccccc1` (stereo not given), the cytotoxicity was -0.8%.

For the molecule `Cc1ccc(Cn2c(-n3nc(C)cc3C)nc3c2c(=O)[nH]c(=O)n3C)cc1`, the cytotoxicity was -7.9%.

Turning to `COc1cccc(N2CCN(c3ncnc4c3[nH]c3ccccc34)CC2C)c1` (stereo not given), the cytotoxicity is -3%.

Consider `COc1ccc(N/N=C(/Oc2ccc([N+](=O)[O-])cc2)C(C)=O)cc1`, for which the cytotoxicity is 5.4%.

With `Cc1c(C(=O)Nc2nnc(C(F)(F)F)s2)oc2ccccc12`, the cytotoxicity is 82.5% (active).

As for `CCSc1nnc(NC(=O)c2ccc3c(c2)OCO3)s1`, the cytotoxicity was 55.2% (active).

With `COC(=O)C(C(C)=O)C1=C/C(=N\S(=O)(=O)c2ccc(C)cc2)c2ccccc2C1=O` (stereo not given), the cytotoxicity was -13%.

Consider `CCOC(=O)C1=C(C)NC2=C(C(=O)CC(c3cccs3)C2)C1c1cccs1` (stereo not given), for which the cytotoxicity is 5.7%.

Take `COc1cccc(C2N(c3ccccn3)C(=O)C3CCCN32)c1OC` (stereo not given): the cytotoxicity is -9.8%.

Consider `O=C(CSc1nc2c(c(=O)n1-c1ccc(Cl)cc1)SCC2)N1CCCC1`, for which the cytotoxicity was -1.5%.

As to `c1ccc(Nc2ccccn2)cc1`, the cytotoxicity was -6.8%.

Take `CCOc1ccccc1N1CC(O)=C(c2nc3ccccc3s2)C1=N`: the cytotoxicity is 68.7% (active).

In the case of `CCOc1ccccc1NC(=O)CN(c1cc(C)cc(C)c1)S(=O)(=O)c1c(C)noc1C`, the cytotoxicity was -7.8%.

On to `COc1cc(C2CC(=O)c3c([nH]c(C(=O)OCCOC(C)C)c3C)C2)cc(OC)c1OC` (stereo not given), for which the cytotoxicity is -1.3%.
